BAZ2B inh = inhibitors of human BAZ2B bromodomain; Q9UIF8; AlphaScreen BAZ2B-H3K14Ac peptide displacement; Potency, µM (titrated, usually from 114 µM), actives largely listed as inhibitors; 360,000 compounds, 4.4% hits; AID 504333; further: nearly all actives have a fitted effect of over 60% in size
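In this displacement format the biotinylated H3(5-23) peptide acetylated at Lys14 serves as ligand at 50 nM, with BAZ2B at 50 nM in PBS pH 7.4 containing 0.01% Tween-20. Donor and acceptor beads are 10 ug/mL final.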
PLK1 PBD block = PLK1 (human) polo-box domain binding inhibition; Plk1 PBD binding of FITC phosphopeptide, fluorescence polarization; Potency, µM, most hits filed as inhibitors; 360,000 compounds, 2.8% hits; AID 720504; further: series mostly up to about 57 µM; nearly all actives have a fitted effect of over 65% in size
G9a block = blocks human histone lysine methyltransferase G9a; G9a H3K9 monomethylation, AlphaScreen, 2 h; Potency, µM (titrated, usually from 102 µM), usual class: inhibitors; 350,000 compounds, 8.8% hits; AID 504332; further: nearly all actives have a fitted effect of over 75% in size
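G9a (20 nM) was preincubated 15 min with compound, then reacted 2 h at room temperature with 500 nM biotin-H3K9 peptide and 20 µM SAM. Monomethyl-H3K9 detected by AlphaScreen using anti-H3K9me1 antibody.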
PI5P4Ka inh = blocks human PI5P4K alpha kinase activity; P48426; PI5P4Kalpha enzyme, ADP-Glo luminescence, 60 min; hits give low values; max response, %; 330,000 compounds, 1.2% hits; active means max response of -50% or lower; inconclusive means between -30% and -50%; inactive means -30% or higher; further: value at the top dose of about 77 µM
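Controls without substrate or without enzyme flank wells where PI5P4Kalpha converts substrate using 5 microM ATP (final). Incubation lasts 60 minutes at room temperature; ADP formed is read by ADP-Glo luminescence.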
JMJD2A Tudor = inhibitors of human JMJD2A Tudor domain | 390,000 compounds, 4.4% hits | AID 504339 | AlphaScreen JMJD2A-Tudor / H3K4me3 peptide binding | O75164 | Potency, µM (doses to about 114 µM), hits mostly inhibitors; further: nearly all actives have a fitted effect of over 50% in size
Target sequence (O75164 whole entry, looked up, the tested form may be a part): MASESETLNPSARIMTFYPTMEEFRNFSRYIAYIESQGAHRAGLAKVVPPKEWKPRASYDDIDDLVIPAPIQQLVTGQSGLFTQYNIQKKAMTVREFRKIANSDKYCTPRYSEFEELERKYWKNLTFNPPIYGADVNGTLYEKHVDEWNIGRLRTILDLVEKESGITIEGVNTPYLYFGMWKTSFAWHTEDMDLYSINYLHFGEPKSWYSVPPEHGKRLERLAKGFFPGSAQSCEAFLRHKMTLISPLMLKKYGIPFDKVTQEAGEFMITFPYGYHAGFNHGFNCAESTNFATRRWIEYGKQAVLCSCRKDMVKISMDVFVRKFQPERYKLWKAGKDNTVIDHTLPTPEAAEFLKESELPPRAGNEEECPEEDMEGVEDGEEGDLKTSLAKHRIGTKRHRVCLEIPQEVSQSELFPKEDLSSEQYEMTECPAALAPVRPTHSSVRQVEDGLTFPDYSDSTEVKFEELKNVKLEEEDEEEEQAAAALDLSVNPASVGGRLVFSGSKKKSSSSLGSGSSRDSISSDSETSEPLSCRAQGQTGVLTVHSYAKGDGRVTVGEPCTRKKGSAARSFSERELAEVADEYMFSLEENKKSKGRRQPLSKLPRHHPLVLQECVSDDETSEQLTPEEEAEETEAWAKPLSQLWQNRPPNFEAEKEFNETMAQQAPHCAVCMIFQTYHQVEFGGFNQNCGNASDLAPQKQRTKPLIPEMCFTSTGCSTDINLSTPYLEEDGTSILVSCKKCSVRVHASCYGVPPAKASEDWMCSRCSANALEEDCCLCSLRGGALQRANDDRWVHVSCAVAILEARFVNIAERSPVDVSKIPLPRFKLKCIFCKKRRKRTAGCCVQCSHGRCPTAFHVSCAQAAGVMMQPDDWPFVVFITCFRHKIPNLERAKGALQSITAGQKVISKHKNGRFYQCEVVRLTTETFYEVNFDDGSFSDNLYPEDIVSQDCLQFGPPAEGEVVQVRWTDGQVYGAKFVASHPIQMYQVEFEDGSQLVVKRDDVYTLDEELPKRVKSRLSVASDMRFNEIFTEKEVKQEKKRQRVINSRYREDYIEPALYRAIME
HP1b chromo inh = inhibitors of HP1-beta chromodomain binding to methylated histone tails; P83916; AlphaScreen HP1-beta / biotin-H3K9me3 peptide binding; Potency, µM (series often up to 114 µM), hits mostly inhibitors; 390,000 compounds, 0.56% hits; further: nearly all actives have a fitted effect of over 70% in size
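AlphaScreen: HP1-beta (50 nM) preformed 30 min with biotin-H3(1-18)K9me3 peptide (50 nM) in PBS pH 7.4, 0.01% Tween-20. Compound added for 30 min at RT, then streptavidin donor/nickel chelate acceptor beads (10 ug/mL) for 30 min.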
ADP-Glo interf = interferes with ADP-Glo detection without enzyme present; shares compounds with PI5P4Ka inh; ADP-Glo detection counter-screen, luciferase luminescence, no enzyme; Potency, µM (titrated, usually from 76.9 µM), actives largely listed as inhibitors; 1,100 tested, under 10 active; AID 743285
Hits are given with their value; 0 = inactive; ? = inconclusive; - = no result given; ! = repeats disagree; [ ] = remark or other dose. The list is not random: actives were taken first. Their share in the collection is about 12%. Unless noted, the call rests on the fitted dose curve; in most records, active means well fitted curve in the direction sought with a large enough effect; inconclusive means small, poorly fitted or top-dose-only effect, or another doubt; inactive means no such curve, though single readings can be large; an effect the other way counts as inactive or inconclusive.

SMILES	BAZ2B inh	PLK1 PBD block	G9a block	PI5P4Ka inh	JMJD2A Tudor	HP1b chromo inh	ADP-Glo interf
COc1cc(NC2=Nc3cccc4cccc2c34)cc(OC)c1OC	50µM	0	50µM	-50	?	?	0
CCOc1ccc2nc(S(=O)(=O)NC(=O)C3(C)CCN3C(=O)c3cc(C)n(C)n3)sc2c1 (configuration not stated)	-	0	-	0	-	-	-
CCOc1ccccc1NC(=O)c1c(NC(=O)CCC(=O)O)sc2c1CCCCC2	?	?	25µM	0	45µM	0	0
C/C(=N\Nc1cc(N2CCOCC2)ncn1)c1ccccc1	0	0	-	0	0	0	-
CCCc1cc(=O)[nH]c(SCC(=O)Nc2sc3c(c2C#N)CCC(C)C3)n1 (configuration not stated)	0	?	50µM	-54	?	0	0
COc1cc(OC)cc(C(=O)Nc2nc3ccc(S(C)(=O)=O)cc3s2)c1	0	0	0	-74	0	0	0
O=S(=O)(Nc1ccccc1N1CCCCC1)c1ccc(Cl)s1	0	3µM	0	-55	?	?	0
O=c1c2ccccc2[nH]c2ccc(O)cc12	56µM	30µM	40µM	-73	?	?	0
Cc1ccc(NC(=O)CSc2nc(=O)n(CCCN(C)C)c3c2CCC3)c(C)c1	0	0	0	0	0	0	-
Nc1cc(-c2ccncc2)c[nH]c1=O	0	30µM	45µM!	-56	0	0	0
CCCc1cc(=O)oc2cc(C)c(CN3CCCC3)c(O)c12	13µM	?	89µM	-81	50µM	0	0
O=C(O)[C@@H]1CCCN1	-	-	0	-	-	-	-
CN(C)C(=O)CCc1ccc2c3c([nH]c2c1)[C@]1(CCc2ccccc2)[C@@H](C(=O)N2CCCCC2)C[C@H](CC(=O)NCCCn2ccnc2)C(=O)N1CC3	-	0	-	0	0	0	-
Nc1c(-c2ccncc2)cc[nH]c1=O	-	-	-	-	0	-	-
COc1ccccc1/C=C/C=N/Nc1cccc(C(=O)O)c1	0	0	0	0	?	0	-
CCC(=O)c1ccc(OCC(=O)N2CCN(S(=O)(=O)c3ccc(Cl)s3)CC2)cc1	0	0	0[12.7 µM]	-54	0	0	0
COc1cc([C@H]2c3[nH]c4ccccc4c3C[C@H]3C(=O)N4[C@@H](c5cc(OC)c(OC)c(OC)c5)c5[nH]c6ccccc6c5C[C@H]4C(=O)N23)cc(OC)c1OC	0	0	?	0	0	0	-
O=C(Cc1ccc(Cl)cc1Cl)Nc1cccc(S(=O)(=O)Nc2ccccc2F)c1	?	1.2µM	1.6µM	-51	?	?	0
O=C(CSc1nnc(-c2ccc(OC(F)F)cc2)o1)NC(=O)NCc1ccco1	50µM	0	?	-54	?	0	0
COc1ccccc1Cn1cc(C(=O)c2ccc(C)cc2)c(=O)c2cc(C)ccc21	0	-	0	-	0	0	-
C[C@H](CCC(=O)O)[C@H]1CC[C@@H]2[C@H]3CC[C@H]4C[C@@H](O)CC[C@@]4(C)[C@H]3CC[C@]21C	-	-	0[21.5 µM]	-	-	-	-
Cc1ccc2c(c1)N(CC(=O)N1CCCCCC1)C(=O)C(C)O2 (configuration not stated)	0	0	0	-73	0	0	0
CCCNC(=O)C1(C)CCCN(Cc2ccc3ccccc3c2)C1 (configuration not stated)	-	0	-	0	-	-	-
CC(C)(C)NC(=O)C(c1ccc(C#N)cc1)n1c(=O)c(-c2ccco2)nc2ccccc21 (configuration not stated)	-	?	-	-57	-	-	0
O=C(NCc1cccnc1)C1CC(c2ccc(Cl)c(Cl)c2)=NO1 (configuration not stated)	0	0	-	0	0	0	-
SMILES	BAZ2B inh	PLK1 PBD block	G9a block	PI5P4Ka inh	JMJD2A Tudor	HP1b chromo inh	ADP-Glo interf
COc1cc([N+](=O)[O-])ccc1NC(=O)N1CCN(c2cc(-c3noc(C)n3)ccc2C)CC1	0	-	0	-	0	0	-
CSc1ncccc1C(=O)OCC(=O)c1ccc(Cl)s1	-	0	-	0	-	-	-
CCC(C)c1nc2ccsc2c(N2CCOC2=O)c1-c1ccccc1 (configuration not stated)	-	0	-	-54	0	0	0
CCS(=O)(=O)c1nc(S(=O)(=O)c2ccc(C)cc2)c(NCc2ccccn2)s1	0	0	0	0	0	0	-
COc1ccc(N=Cc2nc(-c3ccccc3)oc2OC(C)=O)cc1	0	?	-	0	0	0	-
Cc1ccc(OCc2cc(C(=O)NC(C)Cc3cccc(C)n3)no2)cn1 (configuration not stated)	0	0	0[0.501 µM]	0	0	0	-
O=[N+]([O-])c1ccc(-c2cc(-c3ccc(Cl)cc3)n[nH]2)cc1	0	3µM	25µM	-69	?	0	0
Cc1ccc(CNC(=O)CCS(=O)(=O)c2ccc(Cl)cc2)cc1	0	0	0	-94	0	0	0
O=C(Nc1ccc(O)c2c(=O)cc(-c3ccccc3Cl)oc12)c1ccc(Cl)c(Cl)c1	0	0	0[12.7 µM]	0	0	0	0
COc1ccc(NC(=O)N2CCCC3(CCN(C(=O)c4cccc(F)c4)CC3)C2)cc1	-	-	0[12.7 µM]	-	-	-	-
Cc1cc([N+](=O)[O-])c(NCCCCCCO)c([N+](=O)[O-])c1	-	0	-	-	?	0	-
COc1cccc(Nc2nnc(SCC(=O)Nc3sccc3C(N)=O)s2)c1	79µM	0	0	-52	0	0	0
Cc1ccc(-n2c(SCC(=O)NCc3ccccc3)nc3n[nH]c(C)c3c2=N)cc1Cl	0	-	0	-	0	0	-
COC(=O)[C@]12CCCCC=C1N(Cc1cccc3ccccc13)C(=O)[C@H](CC(=O)NCc1ccc(C)o1)C2	-	0	-	-52	-	-	0
CCOc1ccccc1NC(=O)C(c1ccccc1)N1Cc2ccccc2C1=O (configuration not stated)	0	-	0	-	0	0	-
Fc1cccc(CSc2ccc(-c3ccc4c(c3)OCO4)nn2)c1	0	0	0	0	0	0	-
COc1ccc(N2CC(O)=C(c3nc(-c4ccccc4)cs3)C2=N)cc1	0	13µM	0	-53	0[11.4 µM]	0	0
CC(=O)OCC(NC(=O)C(COCc1ccccc1)NC(=O)OC(C)(C)C)C1OC(n2ccc(=O)[nH]c2=O)C(OC(C)=O)C1OC(C)=O (configuration not stated)	-	-	-	-	0	0	-
O=C(CSc1ccccc1)Nc1nnc(COc2ccc(Cl)cc2)s1	50µM	2.7µM	1.4µM	-53	56µM	?	0
CCCOc1ccc(CSc2ncn[nH]2)cc1	0	2.7µM	13µM	-71	3.2µM	?	0
COc1ccc2[nH]c(C(=O)NCc3ccccc3)cc2c1	0	0	-	0	0	0	-
CC(=O)Nc1cc(-c2ccc(CO)cc2)cn2c(-c3ccc(F)c(Cl)c3)cnc12	-	?	-	-54	-	-	0
COc1ccc(Cn2c(C)nc3c(c2=O)c2nc4ccccc4nc2n3Cc2ccco2)cc1	-	7.5µM	-	-59	?	?	0
S=C(Nc1ccccc1)N1CCc2ccccc21	0	0	0[0.501 µM]	0	0	0	-

High-throughput results as filed in PubChem.
